About 8,800 targets were measured; listed, in parts, are those with a hit and a random draw of the rest. About 0.5% of all pairs of compound and target were hits. Unmarked numbers belong to inactive results.
How the values were obtained:
Test in all cases: log2 fold change, soluble protein after heating vs DMSO (PISA); higher = thermal stabilisation; K562 lysate, 10 uM; active = over 0.2 and 3.5 SD of the protein, either way, in both replicates (recomputed)
[1] = compound: NCC(=O)Nc1ccc(-n2nc(C(F)(F)F)cc2-c2ccc3c(ccc4ccccc43)c2)cc1
How it was run: (§1)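 Values give the log-two fold change in thermal stability against solvent controls, from duplicates. Crude K562 extract at 1 mg/mL protein, made by dounce homogenisation in PBS pH 7.4 with 1 mM MgCl2, was treated with 10 μM compound for 30 min. After 3 min heating across 48°C-58°C, aliquots were pooled, adjusted to 0.5% NP-40 at 4°C and centrifuged at 21,000xg for 90 min. The supernatant was measured by TMTpro 16plex LC-MS/MS with channel sums equalised.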

vorinostat = compound: O=C(CCCCCCC(=O)Nc1ccccc1)NO [vorinostat]
How it was run: as §1

silmitasertib = compound: O=C(O)c1ccc2c(c1)nc(Nc1cccc(Cl)c1)c1ccncc12 [silmitasertib]
How it was run: as §1

[2] = compound: O=C1NC(=O)C(c2cnc3ccccn23)=C1c1cn2c3c(cc(F)cc13)CN(C(=O)N1CCCCC1)CC2
How it was run: as §1

entospletinib = compound: c1cn2cc(-c3ccc4cn[nH]c4c3)nc(Nc3ccc(N4CCOCC4)cc3)c2n1 [entospletinib]
How it was run: as §1

Chain of UniProt Q96NT1 (Q96NT1 whole entry, looked up): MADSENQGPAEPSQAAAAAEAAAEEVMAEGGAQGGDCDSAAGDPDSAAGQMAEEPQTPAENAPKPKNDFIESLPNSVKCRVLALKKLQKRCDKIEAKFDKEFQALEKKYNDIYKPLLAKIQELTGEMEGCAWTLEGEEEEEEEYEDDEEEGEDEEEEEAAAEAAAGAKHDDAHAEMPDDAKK
Chain of UniProt Q9BZD4 (Q9BZD4 whole entry, looked up): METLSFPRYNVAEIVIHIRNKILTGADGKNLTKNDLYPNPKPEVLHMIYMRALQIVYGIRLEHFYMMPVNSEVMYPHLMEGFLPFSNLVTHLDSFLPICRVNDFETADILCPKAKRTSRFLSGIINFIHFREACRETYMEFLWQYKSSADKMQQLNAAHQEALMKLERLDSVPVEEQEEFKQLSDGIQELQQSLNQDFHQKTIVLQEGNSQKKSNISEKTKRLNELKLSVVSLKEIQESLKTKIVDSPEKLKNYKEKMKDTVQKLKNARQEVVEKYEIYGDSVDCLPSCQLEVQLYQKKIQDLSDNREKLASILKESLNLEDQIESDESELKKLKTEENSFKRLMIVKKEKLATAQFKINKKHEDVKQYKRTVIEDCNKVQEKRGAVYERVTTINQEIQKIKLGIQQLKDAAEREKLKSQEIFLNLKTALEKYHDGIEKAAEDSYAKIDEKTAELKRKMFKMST
Chain of UniProt Q9Y6C9 (Q9Y6C9 whole entry, looked up): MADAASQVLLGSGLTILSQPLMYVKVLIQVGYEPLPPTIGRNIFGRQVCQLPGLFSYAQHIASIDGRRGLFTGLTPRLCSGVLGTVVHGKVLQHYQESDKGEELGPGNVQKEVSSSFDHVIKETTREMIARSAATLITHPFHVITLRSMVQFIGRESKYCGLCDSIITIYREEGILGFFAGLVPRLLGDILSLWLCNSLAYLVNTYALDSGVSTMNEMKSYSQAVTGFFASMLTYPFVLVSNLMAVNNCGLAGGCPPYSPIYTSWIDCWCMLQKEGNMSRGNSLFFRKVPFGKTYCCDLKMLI
Chain of UniProt Q9NZJ9 (Q9NZJ9 whole entry, looked up): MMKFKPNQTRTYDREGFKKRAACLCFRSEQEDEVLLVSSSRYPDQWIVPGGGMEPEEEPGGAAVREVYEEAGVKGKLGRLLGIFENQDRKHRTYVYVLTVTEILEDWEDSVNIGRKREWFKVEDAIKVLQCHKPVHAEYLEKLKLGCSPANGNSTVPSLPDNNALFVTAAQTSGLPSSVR
Chain of UniProt Q9BTX1 (Q9BTX1 whole entry, looked up): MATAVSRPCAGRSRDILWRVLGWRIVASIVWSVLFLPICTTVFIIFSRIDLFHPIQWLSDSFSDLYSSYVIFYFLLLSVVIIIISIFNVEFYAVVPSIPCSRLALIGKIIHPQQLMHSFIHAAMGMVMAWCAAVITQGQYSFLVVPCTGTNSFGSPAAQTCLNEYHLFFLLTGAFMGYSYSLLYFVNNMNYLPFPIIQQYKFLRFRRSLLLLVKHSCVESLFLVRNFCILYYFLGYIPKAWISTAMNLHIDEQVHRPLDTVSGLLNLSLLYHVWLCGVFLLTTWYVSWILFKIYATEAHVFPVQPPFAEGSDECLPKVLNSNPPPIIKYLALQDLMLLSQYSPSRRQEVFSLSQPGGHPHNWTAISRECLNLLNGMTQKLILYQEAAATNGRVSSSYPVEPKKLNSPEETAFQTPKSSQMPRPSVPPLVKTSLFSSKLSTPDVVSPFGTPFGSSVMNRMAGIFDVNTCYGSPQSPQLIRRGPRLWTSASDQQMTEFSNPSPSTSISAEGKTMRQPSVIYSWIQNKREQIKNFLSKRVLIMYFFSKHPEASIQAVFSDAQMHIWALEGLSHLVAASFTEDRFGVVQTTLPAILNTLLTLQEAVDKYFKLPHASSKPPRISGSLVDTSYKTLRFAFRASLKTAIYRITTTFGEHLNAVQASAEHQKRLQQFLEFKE
Chain of UniProt O75607 (O75607 whole entry, looked up): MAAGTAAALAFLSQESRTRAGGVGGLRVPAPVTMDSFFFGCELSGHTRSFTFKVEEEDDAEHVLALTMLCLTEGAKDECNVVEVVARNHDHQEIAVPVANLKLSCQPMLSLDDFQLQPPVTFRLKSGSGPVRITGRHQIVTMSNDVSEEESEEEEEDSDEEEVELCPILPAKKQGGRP
Chain of UniProt Q460N5 (Q460N5 whole entry, looked up): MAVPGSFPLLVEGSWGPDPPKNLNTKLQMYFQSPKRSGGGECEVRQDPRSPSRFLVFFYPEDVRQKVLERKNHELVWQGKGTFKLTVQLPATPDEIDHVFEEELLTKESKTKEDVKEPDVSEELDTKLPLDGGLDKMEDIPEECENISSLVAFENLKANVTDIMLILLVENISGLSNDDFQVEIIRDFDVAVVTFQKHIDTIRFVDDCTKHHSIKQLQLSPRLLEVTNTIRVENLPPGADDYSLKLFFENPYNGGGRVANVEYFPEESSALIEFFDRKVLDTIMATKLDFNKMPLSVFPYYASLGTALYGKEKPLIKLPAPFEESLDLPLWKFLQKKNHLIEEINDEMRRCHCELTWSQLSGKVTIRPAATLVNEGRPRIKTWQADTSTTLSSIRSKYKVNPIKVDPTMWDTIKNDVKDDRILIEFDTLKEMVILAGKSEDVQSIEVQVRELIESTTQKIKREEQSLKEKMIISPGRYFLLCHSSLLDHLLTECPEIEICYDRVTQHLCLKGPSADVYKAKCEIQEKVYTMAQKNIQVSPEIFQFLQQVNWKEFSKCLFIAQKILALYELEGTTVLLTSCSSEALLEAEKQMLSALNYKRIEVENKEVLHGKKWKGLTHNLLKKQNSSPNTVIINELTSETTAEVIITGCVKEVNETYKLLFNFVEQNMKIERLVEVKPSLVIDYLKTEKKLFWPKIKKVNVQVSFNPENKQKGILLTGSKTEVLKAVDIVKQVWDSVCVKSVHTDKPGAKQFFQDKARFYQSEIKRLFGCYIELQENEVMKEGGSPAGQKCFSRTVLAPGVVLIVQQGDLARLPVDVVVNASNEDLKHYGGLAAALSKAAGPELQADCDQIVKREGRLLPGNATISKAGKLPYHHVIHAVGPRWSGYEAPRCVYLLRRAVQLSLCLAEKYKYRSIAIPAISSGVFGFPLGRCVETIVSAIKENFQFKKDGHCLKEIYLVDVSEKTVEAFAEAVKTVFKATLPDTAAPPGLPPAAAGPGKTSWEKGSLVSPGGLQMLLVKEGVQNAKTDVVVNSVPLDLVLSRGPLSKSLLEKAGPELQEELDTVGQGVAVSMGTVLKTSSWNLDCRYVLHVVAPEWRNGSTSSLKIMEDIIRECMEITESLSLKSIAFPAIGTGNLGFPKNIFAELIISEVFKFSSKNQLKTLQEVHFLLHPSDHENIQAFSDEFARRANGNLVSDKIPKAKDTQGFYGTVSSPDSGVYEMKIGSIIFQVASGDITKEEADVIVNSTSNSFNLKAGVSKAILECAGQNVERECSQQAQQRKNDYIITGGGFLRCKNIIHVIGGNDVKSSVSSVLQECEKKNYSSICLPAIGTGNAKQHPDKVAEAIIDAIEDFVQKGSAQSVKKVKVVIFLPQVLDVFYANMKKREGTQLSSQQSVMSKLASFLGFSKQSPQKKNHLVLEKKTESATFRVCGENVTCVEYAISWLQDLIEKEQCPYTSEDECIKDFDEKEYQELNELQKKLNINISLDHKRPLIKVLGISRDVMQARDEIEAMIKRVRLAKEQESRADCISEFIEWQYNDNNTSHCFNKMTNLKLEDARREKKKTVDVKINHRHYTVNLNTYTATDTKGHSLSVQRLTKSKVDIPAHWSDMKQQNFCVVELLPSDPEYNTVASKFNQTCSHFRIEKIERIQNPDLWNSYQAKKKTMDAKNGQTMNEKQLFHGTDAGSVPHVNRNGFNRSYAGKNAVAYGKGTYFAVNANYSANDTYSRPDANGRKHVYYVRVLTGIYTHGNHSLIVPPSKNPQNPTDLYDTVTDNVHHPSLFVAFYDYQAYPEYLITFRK
Chain of UniProt Q6IBW4 (Q6IBW4 whole entry, looked up): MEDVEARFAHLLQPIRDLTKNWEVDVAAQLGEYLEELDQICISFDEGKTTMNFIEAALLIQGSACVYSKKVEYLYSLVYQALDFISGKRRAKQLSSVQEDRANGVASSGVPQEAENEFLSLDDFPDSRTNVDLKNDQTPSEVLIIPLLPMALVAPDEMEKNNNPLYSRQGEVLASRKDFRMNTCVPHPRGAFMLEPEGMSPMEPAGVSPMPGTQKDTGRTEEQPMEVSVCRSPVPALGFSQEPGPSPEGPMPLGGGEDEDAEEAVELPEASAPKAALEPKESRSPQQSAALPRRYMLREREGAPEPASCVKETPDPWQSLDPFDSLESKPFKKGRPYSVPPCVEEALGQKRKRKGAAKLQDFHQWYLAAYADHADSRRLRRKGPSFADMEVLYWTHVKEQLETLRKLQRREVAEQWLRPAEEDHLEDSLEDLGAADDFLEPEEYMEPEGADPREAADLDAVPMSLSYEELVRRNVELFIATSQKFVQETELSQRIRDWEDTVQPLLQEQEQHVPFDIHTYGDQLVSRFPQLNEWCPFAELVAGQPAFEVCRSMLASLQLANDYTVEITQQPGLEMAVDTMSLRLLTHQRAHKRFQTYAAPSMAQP
Chain of UniProt Q9Y639 (Q9Y639 whole entry, looked up): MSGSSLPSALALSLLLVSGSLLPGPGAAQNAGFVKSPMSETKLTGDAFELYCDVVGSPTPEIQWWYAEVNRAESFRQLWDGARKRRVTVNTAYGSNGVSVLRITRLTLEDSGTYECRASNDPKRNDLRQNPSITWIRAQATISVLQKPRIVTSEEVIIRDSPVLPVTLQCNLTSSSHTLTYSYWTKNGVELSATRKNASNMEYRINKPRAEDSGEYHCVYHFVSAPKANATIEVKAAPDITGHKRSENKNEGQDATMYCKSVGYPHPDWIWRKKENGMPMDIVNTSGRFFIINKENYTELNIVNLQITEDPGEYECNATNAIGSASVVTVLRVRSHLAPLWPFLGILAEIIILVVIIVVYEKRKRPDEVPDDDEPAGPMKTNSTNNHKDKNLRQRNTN
Chain of UniProt Q9BRA0 (Q9BRA0 whole entry, looked up): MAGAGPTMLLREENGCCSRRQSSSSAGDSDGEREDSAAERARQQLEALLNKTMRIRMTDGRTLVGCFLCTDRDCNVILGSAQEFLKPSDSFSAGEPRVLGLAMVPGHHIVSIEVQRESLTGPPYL

Target | log2 fold change [1] | log2 fold change (vorinostat) | log2 fold change (silmitasertib) | log2 fold change [2] | log2 fold change (entospletinib)
OTUD7B (UniProt Q6GQQ9) | 0.044 | 0.331 (active) | -0.038 | 0.194 | -0.04
NMRAL1 (UniProt Q9HBL8) | -0.023 | -0.009 | 0.047 | -0.04 | 0.012
NFAT5 isoform 5 (UniProt O94916) | 0.033 | -0.026 | 0.037 | 0.016 | -0.061
MVB12A (UniProt Q96EY5) | -0.002 | -0.812 (active) | -0.016 | 0.016 | 0.042
NUDT5 (UniProt Q9UKK9) | -0.018 | 0.1 | -0.021 | 0.02 | 0.012
NELFCD (UniProt Q8IXH7) | 0.023 | -0.322 (active) | 0.049 | -0.005 | 0.032
NFATC2 (UniProt Q13469) | 0.02 | -0.411 (active) | 0.021 | 0.044 | -0.062
OARD1 (UniProt Q9Y530) | -0.021 | -0.456 (active) | 0.051 | 0.02 | 0.024
NONO (UniProt Q15233) | 0.013 | -0.355 (active) | 0.027 | -0.007 | 0
NCAPH (UniProt Q15003) | -0.031 | -0.33 (active) | 0.009 | -0.01 | -0.004
MSH3 (UniProt P20585) | 0.044 | -0.316 (active) | 0.055 | -0.017 | 0.025
NIT2 (UniProt Q9NQR4) | -0.001 | 0.346 (active) | -0.001 | -0.007 | 0.004
NARS2 (UniProt Q96I59) | 0.063 | -0.344 (active) | 0.05 | -0.029 | -0.079
NNT (UniProt Q13423) | 0.02 | 0.023 | -0.001 | -0.036 | -0.01
PAFAH1B3 (UniProt Q15102) | -0.013 | -0.179 | 0.041 | 0.003 | -0.052
NFKBIE (UniProt O00221) | -0.08 | 0.005 | 0.114 | -0.017 | -0.036
NCOR2 (UniProt C9J0Q5) | 0.093 | -0.27 (active) | -0.016 | 0.011 | -0.074
NPM3 (UniProt O75607) | -0.049 | -0.012 | 0.021 | -0.019 | -0.037
NUDT4 (UniProt Q9NZJ9) | -0.144 | -0.162 | 0.028 | 0.03 | -0.01
NCAPD3 (UniProt P42695) | -0.005 | -0.562 (active) | 0.034 | -0.022 | -0.007
NEBL (UniProt O76041) | 0.056 | 0.207 | 0.052 | -0.026 | -0.018
NAP1L5 (UniProt Q96NT1) | 0.023 | 0.059 | 0.033 | -0.049 | 0.071
OGFR (UniProt Q9NZT2) | -0.036 | -0.285 (active) | 0.02 | -0.018 | -0.061
MYCBP (UniProt Q99417) | 0.006 | 0.113 | -0.015 | -0.025 | -0.075
NCAPH2 (UniProt Q6IBW4) | 0.052 | -0.277 (active) | 0 | 0.037 | -0.008
NAA35 (UniProt Q5VZE5) | -0.04 | -0.308 (active) | 0.017 | 0.004 | 0.028
PARD3 (UniProt Q8TEW0) | -0.071 | -0.314 | -0.118 | -0.081 | -0.003

Target | log2 fold change [1] | log2 fold change (vorinostat) | log2 fold change (silmitasertib) | log2 fold change [2] | log2 fold change (entospletinib)
NNMT (UniProt P40261) | 0.014 | -0.104 | 0.014 | 0.03 | -0.004
MYO1D (UniProt O94832) | 0.046 | -0.418 (active) | 0.012 | -0.027 | -0.002
MTA1 (UniProt Q13330) | -0.005 | -0.212 (active) | -0.037 | 0.016 | -0.036
MT-ATP8 (UniProt P03928) | 0.056 | 0.155 | -0.026 | 0.08 | -0.009
NTPCR (UniProt Q9BSD7) | 0.014 | -0.331 (active) | 0.029 | 0.003 | 0.059
OSBPL6 isoform 5 (UniProt Q9BZF3) | -0.082 | -0.195 | 0.25 | -0.026 | 0.113
NUF2 (UniProt Q9BZD4) | 0.005 | -0.242 (active) | 0.017 | 0.008 | 0.016
OLA1 (UniProt Q9NTK5) | 0.03 | -0.31 (active) | 0.041 | 0.004 | 0.043
MTCH2 (UniProt Q9Y6C9) | -0.016 | -0.432 (active) | -0.001 | -0.075 | 0.026
NPTN (UniProt Q9Y639) | 0.067 | 0.078 | -0.031 | 0.04 | 0.096
OGT (UniProt O15294) | 0.002 | -0.42 (active) | 0.035 | 0.045 | 0.021
MSH2 (UniProt P43246) | 0.006 | -0.287 (active) | 0.027 | -0.022 | 0.034
NIFK (UniProt Q9BYG3) | 0.063 | 0.063 | -0.001 | 0.047 | 0.044
PANK1 (UniProt Q8TE04) | 0.01 | -0.084 | 0.004 | -0.039 | 0.08
PARP14 (UniProt Q460N5) | -0.006 | -0.391 (active) | 0.009 | 0.149 | -0.014
ORC3 isoform 2 (UniProt Q9UBD5) | -0.012 | -0.409 (active) | 0.023 | 0.052 | 0.013
NAA38 isoform 2 (UniProt Q9BRA0) | -0.015 | -0.088 | 0.009 | 0.04 | -0.035
MRPL58 (UniProt Q14197) | 0.02 | -0.053 | -0.008 | 0.038 | 0.041
NDC1 (UniProt Q9BTX1) | 0.013 | -0.134 | -0.016 | -0.012 | -0.016
MTHFD1L (UniProt B7ZM99) | 0.031 | -0.408 (active) | 0.07 | 0.045 | -0.02
MTA3 (UniProt Q9BTC8) | 0.021 | -0.278 (active) | -0.017 | -0.021 | 0.012
MTMR6 (UniProt Q9Y217) | -0.018 | -0.276 (active) | 0.027 | -0.027 | 0.003
OSBP (UniProt P22059) | 0.041 | 0.108 | -0.121 | -0.015 | -0.1
MRPL51 (UniProt Q4U2R6) | -0.03 | -0.067 | -0.054 | 0.121 | 0.003
NUSAP1 (UniProt Q9BXS6) | 0.01 | 0.101 | -0.036 | -0.003 | -0.001
MYBL2 (UniProt P10244) | -0.03 | -0.333 (active) | 0.003 | 0.008 | 0.025
NQO1 (UniProt P15559) | 0.008 | -0.132 | 0.038 | 0.023 | -0.027

Source: the supplement of paper PMC10849652
